From PubChem BioAssay (NCI)
The panel holds about 79,000 compounds, 15% with a hit somewhere; the sample as a whole holds those more often. A number with no mark means an inactive call. Calls of active or inactive are those of the source. No stated cut-off is given here; in the data, active means growth inhibition above about 70%; inactive means the rest.

Assays:
[1] = NCI Yeast Anticancer Drug Screen. Data for the rad50 strain (AID 155);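 further: 0% = growth of vehicle-only cultures of the same strain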; details: S. cerevisiae rad50 strain growth inhibition; at 50.0 µM; active compounds read high
Method in brief: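 Cells are treated with compound, grown, and their growth is then scored against vehicle-only cultures of the same repair-deficient yeast strain.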

[2] = NCI Yeast Anticancer Drug Screen. Data for the mec2-1 strain (AID 157); details: S. cerevisiae mec2-1 strain, at 50.0 µM, active compounds read high
Method in brief: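 Yeast mec2-1 mutant treated with compound. Readout: growth inhibition vs vehicle controls.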

[3] = NCI Yeast Anticancer Drug Screen. Data for the sgs1 mgt1 strain (AID 161);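 further: 0% = growth of cultures given vehicle only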; details: S. cerevisiae sgs1 mgt1 strain, at 50.0 µM, active compounds read high
Method in brief: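 Read-out: growth inhibition vs vehicle controls. Cells: mutant yeast strain deficient in DNA damage repair.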

[4] = NCI Yeast Anticancer Drug Screen. Data for the cln2 rad14 strain (AID 165);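 further: 0% = growth equal to vehicle treated cultures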; details: S. cerevisiae cln2 rad14 strain, at 50.0 µM, active compounds read high
Method in brief: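 cln2 rad14 yeast strain; compound exposure; growth inhibition read vs vehicle controls.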

[5] = NCI Yeast Anticancer Drug Screen. Data for the bub3 strain (AID 167); details: S. cerevisiae bub3 mutant strain, at 50.0 µM, active compounds read high
Method in brief: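 Part of a panel of yeast mutants defective in DNA damage repair or cell cycle regulation. Each strain is grown with compound, and inhibition is calculated relative to solvent-treated cultures.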

[6] = NCI Yeast Anticancer Drug Screen. Data for the mlh1 rad18 strain (AID 175); details: S. cerevisiae mlh1 rad18 strain growth inhibition; at 50.0 µM; active compounds read high
Method in brief: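 Yeast w/ defined DNA-repair lesions; compound exposure; growth vs vehicle controls → % inhibition.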

| Compound | growth inhibition [1] | growth inhibition [2] | growth inhibition [3] | growth inhibition [4] | growth inhibition [5] | growth inhibition [6] |
| --- | --- | --- | --- | --- | --- | --- |
| O=C(O)C1CC1(C(=O)O)C(=O)O (stereo unspecified) | 9.75% | 4.05% | -6.95% | 3.45% | -0.05% | -1.1% |
| COc1cc2c(c(Cl)c1OC)CCN(C)CC2c1ccccc1 (stereo unspecified) | -5.25% | -15.3% | -13.9% | -9.5% | -1.45% | 1.85% |
| C=CCNC(=S)N/C=C\c1c(C(=O)O)cc([N+](=O)[O-])cc1[N+](=O)[O-] | -7.85% | -24.1% | -31.2% | -23.2% | 3.2% | 5.6% |
| C1OC[C@@H]([C@H]2COCO2)O1 | -15.4% | -11.4% | -7% | -0.8% | 1.95% | -11.7% |
| CCCC1=C(c2ccc(OC)cc2)Cc2cc(OC)ccc21 | -14.9% | -16.9% | -1.05% | -2.4% | 2.1% | 9% |
| Oc1ccccc1C1SC(c2ccccc2O)SC(c2ccccc2O)S1 (stereo unspecified) | 96.9% (active) | 96% (active) | 95.7% (active) | 93.1% (active) | 97% (active) | 95.8% (active) |
| O=C1CSC(c2cccs2)N1c1nncs1 (stereo unspecified) | 27.4% | -14.8% | 19.3% | 14.6% | 11.6% | 21.6% |
| N#Cc1cc(N2CCCCC2)ccc1[N+](=O)[O-] | 2.6% | -8.35% | -6.2% | -18.1% | -4.5% | -0.4% |
| CC(C)(Cc1ccccc1)NC1=NCCO1 | -31.9% | -18.8% | -17.6% | -6.2% | -12.2% | -2.6% |
| O=C(COc1ccc(Cl)cc1)Nc1ccc(S(=O)(=O)O)c2ccccc12 | 9% | 0.6% | -12.4% | -5% | 1.65% | 13.4% |
| N#CCCn1cnc2c(Cl)ncnc21 | -10.2% | 5.15% | -18.2% | -12.7% | -7% | -2.6% |
| O=C1/C(=N\O)C2CCC1C2 (stereo unspecified) | -11.2% | 0.75% | 0.3% | 2.5% | -9.2% | 0.85% |
| Cc1oc2ccccc2c(=O)c1Cn1cnc2ccc([N+](=O)[O-])cc21 | -0.45% | 10.3% | 21.5% | 11.8% | 5.85% | 10.1% |
| Cc1cc2c(cc1C)NC(C)CC(=O)N2 (stereo unspecified) | 5.8% | -13.1% | 4.2% | 14.1% | -0.2% | 21.7% |
| Cc1ccc(Cl)cc1NC(=O)Nc1ccc(Cl)c(Cl)c1 | -13.1% | -11.1% | -4.25% | -4.5% | 18.2% | -4.75% |
| Cc1ccc2[nH]c(C)c(C(=O)c3cccnc3)c2c1 | -7.55% | 0.85% | 13.2% | -13.3% | -18.6% | -8.4% |
| COc1ccc2cc(C(=O)O)ccc2c1OC | 1.05% | 1.7% | 27% | 25.1% | -6.3% | -3.85% |
| COc1ccc(CSC(=S)Nc2ccc(F)c(C)c2)cc1 | 20.8% | 14.4% | 17.1% | 28.1% | 5.1% | 10.6% |

| Compound | growth inhibition [1] | growth inhibition [2] | growth inhibition [3] | growth inhibition [4] | growth inhibition [5] | growth inhibition [6] |
| --- | --- | --- | --- | --- | --- | --- |
| ON(CCc1ccncc1)Cc1ccccc1 | 1.6% | -31.1% | -20.1% | 2.95% | -56.3% | 15.5% |
| O=C(O)c1ccccc1NCn1c(=S)sc2ccccc21 | 63% | 45.8% | 60.6% | 5.5% | 43.8% | 53.9% |
| N=C(N)SCC(O)C(O)CSC(=N)N (stereo unspecified) | 0.3% | 4.4% | -0.95% | -30.1% | -6.45% | -1.5% |
| COc1ccc(C2C(Cl)C(=O)N2NC(=O)c2ccc(NC(C)=O)cc2)cc1 (stereo unspecified) | -47.9% | -20.8% | -49.9% | -9.35% | -50% | -54% |
| O=C(O)c1cc(-c2ccccc2)ccc1O | 27.8% | -70.3% | 12.6% | 25.2% | -2.6% | 46.6% |
| O=C(c1cccc([N+](=O)[O-])c1)N1CCOCC1 | -2.65% | -10% | 1.45% | -36.4% | 3.7% | 14.1% |
| COc1ccc(C2COc3cc4c(cc3C2)OCO4)cc1 (stereo unspecified) | -22.4% | -26.1% | -20.6% | -2.3% | 20.1% | 4.9% |
| NC1=NCC(c2ccccn2)C1c1ccc(F)cc1 (stereo unspecified) | -11.9% | -34.9% | 1.1% | 7.75% | -18.7% | -14% |
| CCc1cc(CSc2ccc(Cl)cc2)ccc1N | 98.5% (active) | 99% (active) | 98.8% (active) | 97.2% (active) | 98% (active) | 98.2% (active) |
| CCOC1CS(=O)(=O)CC(OCC)O1 (stereo unspecified) | 3.35% | 6.05% | 4.9% | -30.6% | -8.35% | 13.8% |
| N#Cc1nc(CC(=O)c2ccc(Cl)c(Cl)c2)c(CC(=O)c2ccc(Cl)c(Cl)c2)nc1C#N | 12.1% | 10.4% | 9.2% | 31.4% | 27.6% | 20.2% |
| O=C(Nc1cccc2ccccc12)O/N=C/c1ccccn1 | -9.3% | -3.4% | -11.4% | 39.3% | -7% | -1.7% |
| NC(=O)c1ccccc1N1CCCCC1 | 16.7% | -0.2% | 36% | 21.5% | 32.5% | 22.4% |
| Cc1ccc(N=Nc2c(O)c(C(=O)O)cc3ccccc23)c(S(=O)(=O)O)c1 | 12.3% | -8.35% | -7.5% | -45.2% | 5.9% | 26.4% |
| NC(=O)CSCC(=O)O | -5.9% | -6.2% | 14.5% | -0.15% | -23.2% | -14.1% |
| CCCCCCCCCCCCCCCCCCOCCOCCOCCOCCO | -21.7% | -10.3% | -23.5% | -43.5% | -3.25% | -19.5% |
| Nc1nc2c(ncn2Cc2ccc(Cl)c(Cl)c2)c(=O)[nH]1 | -5.1% | -7.4% | -1.65% | -10.1% | -0.5% | 2.55% |
| CCCCOC(=O)CCCCCCC/C=C/C1C=CC(CCCC)C(C#N)C1C#N (stereo unspecified) | 1% | -5.95% | -25.1% | -6.05% | -4.3% | -13.3% |
